From the supplement of paper PMC8728848
Shown is part of a subset that was picked to be rich in the strongest signals.

Tests used:
Assay in all cases: glycan array binding signal (z-score within array); higher = stronger binding
Settings in all cases: glycan notation: IUPAC condensed, linker removed
[1] = molecular target: Fuc(a1-2)Gal(b1-3)GalNAc(b1-3)Gal
Outline: (§1)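 Arrays were curated from the Consortium for Functional Glycomics database, 3228 in total, and kept only where the protein sequence was available. Binding is expressed as a within-array Z-score. This score was averaged across arrays of the same protein sequence at different concentrations or buffers and across linkers, and negative values can be read as non-binding.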

[2] = molecular target: Fuc(a1-2)Gal(b1-3)GalNAc(b1-4)[Neu5Ac(a2-3)]Gal(b1-4)Glc
Outline: as §1

[3] = molecular target: Fuc(a1-3)[Gal(b1-4)]GlcNAc6S
Outline: as §1

[4] = molecular target: Fuc(a1-3)[Gal3S(b1-4)]Glc6S
Outline: as §1

[5] = molecular target: Fuc(a1-3)[Gal3S(b1-4)]GlcNAc6S
Outline: as §1

[6] = molecular target: Gal(b1-3)GlcNAc(b1-3)Gal(b1-4)Glc
Outline: as §1

[7] = molecular target: Gal(b1-3)[Fuc(a1-4)]GlcNAc(b1-3)Gal(b1-3)[Fuc(a1-4)]GlcNAc
Outline: as §1

[8] = molecular target: Gal(b1-3)[GlcNAc(b1-6)]GalNAc
Outline: as §1

[9] = molecular target: Gal(b1-4)GlcNAc(b1-3)Gal(b1-4)GlcNAc
Outline: as §1

[10] = molecular target: Gal(b1-4)GlcNAc(b1-3)[Gal(b1-4)GlcNAc(b1-6)]GalNAc
Outline: as §1

[11] = molecular target: Gal3S(b1-3)[Fuc(a1-4)]GlcNAc
Outline: as §1

[12] = molecular target: Gal3S(b1-4)Glc
Outline: as §1

[13] = molecular target: Gal3S(b1-4)[Fuc(a1-3)]Glc
Outline: as §1

[14] = molecular target: Gal3S6S(b1-4)GlcNAc
Outline: as §1

[15] = molecular target: Gal6S(b1-4)GlcNAc
Outline: as §1

[16] = molecular target: Glc(a1-4)Glc
Outline: as §1

[17] = molecular target: GlcNAc(b1-3)Gal(b1-4)Glc
Outline: as §1

[18] = molecular target: GlcNAc(b1-3)[GlcNAc(b1-6)]Gal(b1-4)GlcNAc
Outline: as §1

[19] = molecular target: GlcNAc(b1-4)Gal(b1-4)GlcNAc
Outline: as §1

[20] = molecular target: Kdn(a2-3)Gal(b1-3)GlcNAc
Outline: as §1

[21] = molecular target: Neu5Ac(a2-3)Gal(b1-3)GalNAc(b1-3)Gal(b1-4)GlcNAc
Outline: as §1

[22] = molecular target: Neu5Ac(a2-3)Gal(b1-3)GlcNAc
Outline: as §1

[23] = molecular target: Neu5Ac(a2-3)Gal(b1-3)[Neu5Ac(a2-3)Gal(b1-4)]GlcNAc
Outline: as §1

[24] = molecular target: Neu5Ac(a2-3)Gal(b1-4)GlcNAc(b1-2)Man(a1-3)[Neu5Ac(a2-3)Gal(b1-4)GlcNAc(b1-2)Man(a1-6)]Man(b1-4)GlcNAc(b1-4)GlcNAc
Outline: as §1

[25] = molecular target: Neu5Ac(a2-3)GalNAc
Outline: as §1

[26] = molecular target: Neu5Ac(a2-3)[GalNAc(b1-4)]Gal(b1-4)Glc
Outline: as §1

[27] = molecular target: Neu5Ac(a2-3)[Neu5Ac(a2-6)]GalNAc
Outline: as §1

[28] = molecular target: Neu5Ac(a2-6)Gal(b1-4)GlcNAc(b1-2)Man(a1-6)[GlcNAc(b1-2)Man(a1-3)]Man(b1-4)GlcNAc(b1-4)GlcNAc
Outline: as §1

[29] = molecular target: Neu5Gc(a2-3)Gal(b1-3)[Fuc(a1-4)]GlcNAc
Outline: as §1

B1: P-Selectin (Mus musculus), Q01102 (protein)
chain: MAGCPKGSWTPRLRSVILGGAQLIWFSALISELVNQKEVAAWTYNYSTKAYSWNNSRVFCRRHFTDLVAIQNKNEIAHLNDVIPFFNSYYWIGIRKINNKWTWVGTNKTLTEEAENWADNEPNNKKNNQDCVEIYIKSNSAPGKWNDEPCFKRKRALCYTASCQDMSCSNQGECIETIGSYTCSCYPGFYGPECEYVKECGKVNIPQHVLMNCSHPLGEFSFNSQCTFSCAEGYELDGPGELQCLASGIWTNNPPKCDAVQCQSLEAPPHGTMACMHPIAAFAYDSSCKFECQPGYRARGSNTLHCTGSGQWSEPLPTCEAIACEPPEIPIHGSMDCVPSTGTFGYNSSCTFLCAEGFVLKGNDAIQCADSGQWTAPAPFCEALQCPEFPVPSKAQVNCSDPFGTLTYQSVCSFSCDEGSLLVGASVIRCLATGHWNGAPPECQAVSCAPMLSPENGSMTCVQPLGNSTYKSTCQFMCDEGFYLSGPERLDCSPSGHWTGTPPTCEAIKCPGIFAPEQGNLDCSHVHGEFGVGSICHFSCNEDFELLGSENVECTVSGRWSAPPPTCKGITSLPAPAVRCPALTTPGQGTMSCQHHLGSFGPNTTCYFGCKTGFTLRGANSLRCRASGQWTAVTPMCRAVKCSELHMDTAVAMNCSNPWGNFSYGSTCTFQCPEGQSLNGSVRATCREDGHWSDAMPTCQAGTLTIQEALTYLGGAVASTTGLAVGGTLLALLRKRLRKKDDGKCPLNPHSHLGTYGVFTNAAYDPTP
- glycan array binding signal (z-score) [1]: -0.303
- glycan array binding signal (z-score) [2]: -0.426
- glycan array binding signal (z-score) [3]: 2.1
- glycan array binding signal (z-score) [4]: 3.7
- glycan array binding signal (z-score) [5]: 3.95
- glycan array binding signal (z-score) [6]: -0.261
- glycan array binding signal (z-score) [7]: 0.199
- glycan array binding signal (z-score) [8]: -0.4
- glycan array binding signal (z-score) [9]: -0.29
- glycan array binding signal (z-score) [10]: -0.495
- glycan array binding signal (z-score) [11]: 3.6
- glycan array binding signal (z-score) [12]: -0.174
- glycan array binding signal (z-score) [13]: 4.89
- glycan array binding signal (z-score) [14]: 1.4
- glycan array binding signal (z-score) [15]: -0.055
- glycan array binding signal (z-score) [16]: -0.562
- glycan array binding signal (z-score) [17]: -0.616
- glycan array binding signal (z-score) [18]: -0.63
- glycan array binding signal (z-score) [19]: -0.478
- glycan array binding signal (z-score) [20]: -0.37
- glycan array binding signal (z-score) [21]: -0.354
- glycan array binding signal (z-score) [22]: -0.3
- glycan array binding signal (z-score) [23]: -0.297
- glycan array binding signal (z-score) [24]: -0.154
- glycan array binding signal (z-score) [25]: -0.381
- glycan array binding signal (z-score) [26]: -0.331
- glycan array binding signal (z-score) [27]: 0.023
- glycan array binding signal (z-score) [28]: -0.311
- glycan array binding signal (z-score) [29]: 3.75
